A selection: hits, their analogues and other compounds. The true share with any hit is near 5.4%.
Exocytosis inh: blocks lytic granule exocytosis; TALL-104 LAMP-1 surface exposure, flow cytometry; cells stimulated with thapsigargin and PMA; inhibition, % at 10 µM; actives 0.66% (n = 360,000); AID 651702;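 active = inhibition above about 55%, limit read from the data; inconclusive = no clear call, values can overlap the other calls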
SMARCA2 act: activators of SMARCA2 function; MG213 cells, MMTV-luciferase reporter, dexamethasone, overnight; activation, % at 9.1 µM; actives 1% (n = 370,000); AID 652017; in the data active = activation above about 7.8%;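 also: 0% = vehicle wells and 100% = reference activator wells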
ALR H2O2 inh: inhibitors of human sulfhydryl oxidase ALR; inhibition, % (no concentration beside the values); purified ALR, DTT oxidation, H2O2 HRP-luminol luminescence; P55789; actives 3.8% (n = 290,000); AID 485317;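 active = mean replicate inhibition above about 79%, with every replicate also reaching it, limit read from the data; inconclusive = only one of the two criteria met; inactive = mean below limit and not every replicate reaching it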
Target sequence (P55789 whole entry, looked up): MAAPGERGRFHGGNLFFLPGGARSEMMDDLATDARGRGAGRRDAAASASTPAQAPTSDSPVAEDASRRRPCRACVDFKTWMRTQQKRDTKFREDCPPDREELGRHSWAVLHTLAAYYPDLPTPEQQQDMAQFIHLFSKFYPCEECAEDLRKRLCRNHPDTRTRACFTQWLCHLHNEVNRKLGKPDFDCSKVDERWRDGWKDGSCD
beta cell repl: inducers of beta-cell replication in MIN6 cells; MIN6 cells proliferation, ATPlite luminescence, 48 h; cells starved in 0.2% serum; 100% = growth in 10% serum; proliferation, % at 10 µM; actives 0.29% (n = 330,000);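 active = compounds whose signal lies at least 3.5 SD above the mean of all wells on their plate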;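 also: 0% = DMSO-treated cells in low-serum medium and 100% = 10% serum control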
GASC-1 inh: human JMJD2C demethylase inhibition; GST-JMJD2C(1-420) H3K9me3 demethylation, DELFIA europium; inhibition, % at 2.35 µM; actives 0.069% (n = 330,000);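 active = more than half of a compound's replicate wells show inhibition beyond 50%, single wells judged on their own value; inconclusive = some, but no more than half, of replicates pass 50% inhibition; inactive = no replicate passes 50% inhibition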;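 also: signal counts dimethyl H3K9 product captured on neutravidin plate; 0% = median of DMSO wells and 100% = 0.3 times that DMSO median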
Target sequence (Q9H3R0 1-420 limits assumed): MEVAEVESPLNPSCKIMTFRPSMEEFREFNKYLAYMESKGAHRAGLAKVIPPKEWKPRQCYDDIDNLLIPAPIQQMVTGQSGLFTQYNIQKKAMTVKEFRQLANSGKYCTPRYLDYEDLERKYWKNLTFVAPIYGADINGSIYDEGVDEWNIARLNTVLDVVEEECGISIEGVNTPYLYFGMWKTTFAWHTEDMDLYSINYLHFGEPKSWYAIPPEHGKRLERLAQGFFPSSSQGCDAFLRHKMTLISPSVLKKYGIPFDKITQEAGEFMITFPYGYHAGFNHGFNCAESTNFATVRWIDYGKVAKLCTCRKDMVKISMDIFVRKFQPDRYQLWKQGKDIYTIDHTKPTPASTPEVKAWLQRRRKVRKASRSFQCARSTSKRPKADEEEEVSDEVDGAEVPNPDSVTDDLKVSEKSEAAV
M18AAP inhibitor: blocks P. falciparum M18 aspartyl aminopeptidase. recombinant PfM18AAP, H-Glu-NHMec fluorogenic cleavage. inhibition, % at 7.35 µM. actives 1.2% (n = 290,000);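 active = inhibition above the campaign mean inhibition over all tested compounds plus 3 SD, cut at about 28% in these data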;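 also: 0% = plate median of test compound wells and 100% = 2 mM ZnCl2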
* = called active by the depositor; ? = inconclusive; / = no result shown.

SMILES | Exocytosis inh | SMARCA2 act | ALR H2O2 inh | beta cell repl | GASC-1 inh | M18AAP inhibitor
COc1ccc(S[C@]2(C(=O)N(C)C)CC(=O)N(C(=O)Nc3ccc(C)c(Cl)c3)[C@@H]2c2ccc(OC)cc2)cc1 | / | -5.2 | / | / | / | /
CSc1ccc(-c2ccco2)nn1 | -3.5 | 5.7 | -10.8 | 0.4 | / | 5.3
CC(C)CNC(=S)NNC(=O)CC(C)O (configuration not stated) | 0.7 | -1.3 | 8.6 | 3.4 | 18.0 | 35.0*
COc1cc(N2C[C@@]3(O)CC[C@@H](O)[C@@H](OC)[C@@H]3[C@@](C)(O)[C@@H]2CC=C(C)C)cc(OC)c1OC | / | -4.0 | / | / | / | /
COc1ccc(NC(=O)/C(C#N)=C\c2ccc(N3CCOCC3)o2)cc1 | -4.6 | 2.8 | 79.6* | -4.5 | -65.3 | 6.3
Cc1cc2c(cc1C)NC(c1cccnc1)C1=C(CC(C)(C)CC1=O)N2 (configuration not stated) | -2.5 | 1.2 | 93.9* | 0.1 | 0.1 | -1.2
CCc1nc2ccc(C(=O)Nc3cccc(NS(C)(=O)=O)c3)cn2c1N(CCC(C)C)CCN(C)C | 0.2 | -0.9 | / | / | / | /
COC1=C[C@H](C(=O)NCc2ccccn2)[C@@]2(C)Cc3ccccc3[C@H]2CC1=O | / | -1.2 | / | / | / | /
Cc1ccc(NC2CCCN(C(=O)CSc3ccccn3)C2)cc1C (configuration not stated) | -10.8 | -1.6 | 99.1* | -0.5 | 20.1 | 14.8
COc1cc(N)ccc1NC(=O)c1cccs1 | 0.6 | 1.2 | 98.8* | -4.8 | 5.9 | -6.3
Cc1ccc(S(=O)(=O)N/N=C/c2ccccc2O)cc1[N+](=O)[O-] | 1.1 | -1.8 | 95.5* | -2.5 | 15.4 | 4.7
O=C(CCl)Nc1ccccc1Sc1ccccc1 | 0.6 | -2.4 | 3.9 | -3.6 | -2.9 | 7.6
COc1ccc(/C=N/NC(=S)Nc2cccc(C(=O)O)c2)cc1 | 5.3 | 5.1 | 31.2 | -1.2 | 2.3 | 30.5*
CN1CCN(CCCNC(=O)c2ccc3c(c2)N(Cc2ccc(F)cc2)CCS3)CC1 | 5.7 | -4.0 | 98.9* | -6.2 | 12.6 | 7.1
COc1ccc(NC(=O)CN(C)C(=O)CSc2ccc3c(c2)OCCO3)cc1 | -4.6 | -2.1 | 98.3* | 3.1 | -9.4 | 3.5
Cc1ccccc1/C=N/Nc1ccnc2cc(Cl)ccc12 | 76.2* | -2.4 | 9.6 | / | 0.2 | 3.9
CCC/C=C/c1ccc(CN2C(C)C(=O)N(Cc3cn(CCC4OCCO4)nn3)CCS2(=O)=O)cc1 (configuration not stated) | 1.8 | 2.9 | / | / | / | /
Cc1ccc2sc(NNC(=O)c3cc(=O)c4ccccc4o3)nc2c1C | 11.0 | -0.6 | 98.7* | -6.1 | -2.0 | 30.1*
CN(CCO)C(=O)c1nc[nH]c1C(=O)N1CCN(c2ccccc2)CC1 | / | -2.3 | / | / | / | /
CC1CCN(c2ccc(C(=O)O)cc2NS(=O)(=O)c2cccc3cccnc23)CC1 | / | -3.4 | / | / | / | /
O=C(NNS(=O)(=O)c1ccccc1)c1cccc([N+](=O)[O-])c1 | -2.6 | -1.2 | -3.8 | -0.2 | 0.1 | 19.3
NC(=S)N/N=C/c1c(O)c(Br)cc2oc3c(c12)CCCC3 | -0.7 | -3.1 | -11.9 | -5.7 | -4.1 | 8.2
O=C(c1ccccc1)N1CCN(c2ccc(Cl)cc2)CC1 | -2.7 | 0.2 | 65.8 | -1.7 | 3.7 | -6.1
O=C(NCCCN1CCCC1)c1ccc2c(c1)N(Cc1ccccc1)CCS2 | 0.9 | -1.3 | 99.3* | -4.5 | -6.4 | -1.9
Cc1ccc(N2CCN(S(=O)(=O)c3nnc(NC(=O)c4ccco4)s3)CC2)cc1 | -0.8 | -2.7 | 97.1* | -3.4 | 12.2 | 1.6
SMILES | Exocytosis inh | SMARCA2 act | ALR H2O2 inh | beta cell repl | GASC-1 inh | M18AAP inhibitor
CCOC(=O)C1(Cc2ccccc2)CCN(Cc2cccc(C#N)c2)CC1 | / | -2.0 | / | / | / | /
CN1C2CCC1CC(NC(=O)CSCc1ccc(Cl)cc1Cl)C2 (configuration not stated) | 15.2 | 2.5 | 98.5* | -0.7 | -17.2 | -1.5
NC(=S)N/N=C/c1c[nH]c2ccccc12 | 1.2 | -2.9 | 98.8* | 2.5 | -0.5 | 21.9
Cn1c(SCc2ccc(Br)cc2)nc2c(c1=O)SCC2 | 6.8 | -1.9 | 98.2* | -3.8 | 4.0 | 0.1
Cc1ccccc1N1CCN(C(=S)c2ccc(-c3cccc([N+](=O)[O-])c3)o2)CC1 | 0.8 | 2.2 | -6.4 | -1.4 | 0.5 | 9.9
COc1ccc(CNC(=O)[C@@H](Cc2ccccc2)NC(=O)[C@H]2O[C@@H](n3ccc(=O)[nH]c3=O)[C@H](O)[C@@H]2O)cc1 | / | 1.9 | / | / | / | /
CCOc1ccc(CCNC(=O)CS(=O)Cc2nc(-c3ccc(C)cc3)oc2C)cc1 (configuration not stated) | 2.5 | -0.3 | 99.2* | -1.8 | 3.8 | -5.9
Cc1ccc(NC(=O)CC(=O)Nc2ccc(C)c(C)c2)cc1C | -2.4 | -3.8 | 2.8 | -2.4 | 0.0 | 1.1
CN1/C(=C/C=N/n2cnnc2)C(C)(C)c2ccccc21 | 2.9 | 2.2 | 94.2* | -3.8 | -4.5 | 27.3
CCOc1cc(CNn2cn[nH]c2=S)cc(Cl)c1OCc1ccccc1F | 7.4 | -2.9 | 90.4* | -1.1 | 9.5 | 1.9
COCCNc1nc(NCC2CCCCC2)c2sc(-c3ccccc3)cc2n1 | 52.9 | -4.0 | / | / | / | /
O=C(NNS(=O)(=O)c1ccc([N+](=O)[O-])cc1)c1ccccc1 | -7.4 | -2.2 | / | / | / | /
C=C1C(=O)[C@]23C[C@H]1CC[C@H]2[C@]1(C)CCC[C@@](C)(C(=O)OC)[C@H]1C[C@@H]3O | / | -7.3 | / | / | / | /
Cc1cccc2c3c([nH]c12)CCN(C)C3 | -3.7 | 0.9 | -0.4 | -3.8 | 1.6 | 28.7*
O=C(CCc1ccccc1)N1CCN(c2ccc(F)cc2)CC1 | -2.1 | -4.4 | 85.9* | -2.8 | -47.9 | -11.8
Cc1ccc(C(C2=C(O)CC(C)(C)CC2=O)C2C(=O)CC(C)(C)CC2=O)o1 (configuration not stated) | 5.3 | -5.7 | 97.0* | 0.5 | 5.2 | -2.0
O=C(CNS(=O)(=O)c1ccccc1F)Nc1ccc(N2CCOCC2)cc1 | -0.3 | 7.4 | 94.4* | -1.3 | 36.8 | -5.9
CCCN1CNc2c(c(=O)[nH]c(=S)n2CCc2ccccc2)C1 | 1.6 | 0.4 | 91.3* | -3.1 | / | -1.9
O=C(CSc1ccccc1F)Nc1ccc(N2CCOCC2)cc1 | -3.5 | 2.3 | 40.5 | -3.4 | -0.5 | /
Cc1ccc(N=c2ssnc2Cl)cc1 | 95.3* | -1.0 | -7.0 | -6.2 | -1.9 | 8.9
COc1ccc2[nH]c(C(=O)O)c(CCNC(C)=O)c2c1 | -2.6 | 1.1 | / | -2.8 | -1.9 | 1.0
CCn1c(=O)c(-c2cc(=O)[nH][nH]2)c(O)c2ccccc21 | -0.8 | 1.3 | 26.8 | 1.0 | -1.3 | 30.5*
CCOc1cc(CNCc2ccccn2)cc(Cl)c1OC | -5.2 | -1.0 | -0.2 | -1.4 | 8.8 | -4.8
CCOc1ccc(/C(O)=C/C(=O)C(=O)Nc2ccc(S(=O)(=O)NC(C)=O)cc2)cc1 | 0.1 | -2.6 | 98.0* | -0.6 | -5.3 | -4.2
CC(=O)c1ccc(N/N=C2/CCCNC2=O)cc1 | -8.0 | -2.2 | 99.4* | -0.6 | -12.8 | 3.5

Screening data (PubChem)
